Sampled rows, rich in hits. Any-hit rate of the full collection: about 11%.
FLuc inh: Photinus pyralis luciferase inhibition. purified P. pyralis luciferase, luminescence, biochemical. P08659. Potency, µM (doses to about 115 µM), actives largely listed as inhibitors. hit rate 2.5% among 76,000; further: nearly all actives have a fitted effect of over 65% in size
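Cell-free enzyme assay, 10nM P. pyralis luciferase, luciferin and ATP each at 10uM. Inhibition profiled over a 6-point titration, read as luminescence.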
hNpr1 antagonist: human Npr1 receptor antagonism; Potency, µM (highest dose often 46.3 µM), without a hit: at the highest dose activity change, negative = inhibition, usual class: inhibitors; hit rate 1.6% among 76,000; HEK293 hNpr1 GloSensor cGMP, ANP-stimulated luminescence; AID 1347048; P16066; calls by dose curve; further: nearly all actives have a fitted effect of over 60% in size
Target sequence (P16066 whole entry, looked up): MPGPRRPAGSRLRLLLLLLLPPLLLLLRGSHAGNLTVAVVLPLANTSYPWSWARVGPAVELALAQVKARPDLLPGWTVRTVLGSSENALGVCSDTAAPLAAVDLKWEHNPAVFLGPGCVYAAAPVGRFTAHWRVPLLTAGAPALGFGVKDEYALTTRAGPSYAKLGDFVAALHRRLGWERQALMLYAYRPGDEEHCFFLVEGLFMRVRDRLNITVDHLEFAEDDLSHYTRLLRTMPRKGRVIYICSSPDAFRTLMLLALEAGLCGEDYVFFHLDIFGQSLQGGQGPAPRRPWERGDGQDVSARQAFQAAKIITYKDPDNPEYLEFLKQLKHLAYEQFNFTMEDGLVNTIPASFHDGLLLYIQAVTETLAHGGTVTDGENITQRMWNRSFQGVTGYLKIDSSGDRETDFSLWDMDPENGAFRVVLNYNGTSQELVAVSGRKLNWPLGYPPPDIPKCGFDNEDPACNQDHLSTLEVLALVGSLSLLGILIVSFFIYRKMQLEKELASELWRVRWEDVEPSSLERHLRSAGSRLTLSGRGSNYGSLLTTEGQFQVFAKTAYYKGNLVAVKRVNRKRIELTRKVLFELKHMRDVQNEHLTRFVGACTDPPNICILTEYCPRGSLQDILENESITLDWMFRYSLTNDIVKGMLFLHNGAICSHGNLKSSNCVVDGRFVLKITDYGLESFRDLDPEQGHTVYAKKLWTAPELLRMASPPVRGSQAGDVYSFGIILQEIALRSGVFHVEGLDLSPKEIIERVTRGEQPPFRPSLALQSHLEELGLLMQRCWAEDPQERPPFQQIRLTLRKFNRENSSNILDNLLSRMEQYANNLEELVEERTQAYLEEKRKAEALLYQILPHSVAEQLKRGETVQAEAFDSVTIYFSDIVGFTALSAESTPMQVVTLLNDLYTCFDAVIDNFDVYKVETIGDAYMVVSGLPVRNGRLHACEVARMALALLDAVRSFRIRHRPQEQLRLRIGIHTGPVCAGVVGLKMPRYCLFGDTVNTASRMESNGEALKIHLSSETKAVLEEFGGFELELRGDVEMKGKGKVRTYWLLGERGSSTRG
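HEK293 cells stably expressing human Npr1 and cGMP GloSensor pGS-40F, loaded 2 h with 2% GloSensor reagent, given compound 30 min at room temperature. Luminescence read before and 20 min after 0.1 nM hNppA.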
NIH3T3 tox: NIH 3T3 cell cytotoxicity. NIH 3T3 viability, CellTiter-Glo ATP luminescence, 48-72 h. Potency, µM (doses to about 96.7 µM), for inactives: at the highest dose activity change, negative = cytotoxicity, actives largely listed as inhibitors. hit rate 4.3% among 94,000; further: nearly all actives have a fitted effect of over 55% in size
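Cytotoxicity was measured by CellTiter-Glo ATP luminescence after 48 or 72 h compound exposure at 37 °C. Mouse NIH 3T3 fibroblasts were seeded at 400 cells/well and dosed by 23 nL pin transfer.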
HEK293 tox: HEK 293 cell cytotoxicity; Potency, µM (series often up to 115 µM), inactives show at the highest dose activity change, negative = cytotoxicity, usual class: inhibitors; hit rate 6.6% among 94,000; AID 1345083; HEK 293 viability, ATP luminescence (CellTiter-Glo), 48-72 h; further: nearly all actives have a fitted effect of over 60% in size
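Pintool-delivered compounds were incubated with HEK 293 cells (250 cells/well) at 37 degree Celsius for 48 or 72 hr. ATP-dependent luminescence (CellTiter-Glo) then reported remaining viable cells.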
The depositor's hits bear a star; i = inactive; u = inconclusive; x = no result shown; [ ] = remark or other dose. Unless noted, the call rests on the fitted dose curve; in most records, active means well fitted curve in the direction sought with a large enough effect; inconclusive means small, poorly fitted or top-dose-only effect, or another doubt; inactive means no such curve, though single readings can be large; an effect the other way counts as inactive or inconclusive. On the % scale 0 is the no-effect control and ±100 the full control effect; potency means the concentration at half of the fitted maximal effect.

SMILES	FLuc inh	hNpr1 antagonist	NIH3T3 tox	HEK293 tox
NCc1ccccc1-c1ccccn1	x	x	i	0%[230 µM]
CC(c1ccccc1)N1CCN(c2cccc(CN(C)S(C)(=O)=O)c2)CC1 (stereo unspecified)	x	x	u	45µM*
CCc1nc(N2CCc3ccccc3C2)ncc1C(=O)O	22µM*	-22%	25µM*	32µM*
O=C(Cc1cccc(F)c1)NC1CCN(c2cc(-c3cccs3)[nH]n2)C1 (stereo unspecified)	i	-15%	u	u
CN1CC(=O)N(c2ccccc2F)Cc2c(NC3CCOCC3)ncnc21	x	x	-18%	1%
O=C(NCc1cccs1)C1CCN(c2nccc(Nc3ccccc3Cl)n2)CC1	x	x	u	45µM*
O=C(c1ccc(C(F)(F)F)cc1)N1CCC2(CC1)CC(c1cccc(C(F)(F)F)c1)=NO2	i	-26%	u	40µM*
O=C(Nc1ccc(Cl)cc1)N1Cc2[nH]cnc2C[C@H]1c1nc(-c2ccc(F)c(Cl)c2)no1	7.9µM*	u	25µM*	u
CC(=O)Nc1ccccc1-c1c(C)nn2c1N(CCCc1ccccc1)CCC2	i	u	25µM*	u
Cc1nnc2ccc(N3CCC(NC(=O)Nc4ccccc4)C3)nn12 (stereo unspecified)	x	x	-19%[138 µM]	4%[172 µM]
O=C(c1ccccc1)N1Cc2[nH]cnc2C[C@H]1c1nc(-c2ccc(Cl)cc2)no1	i	-25%[70.6 µM]	u	u
O=C(NCCCc1ccccc1)c1n[nH]c2c1CN(C(=O)c1ccc(F)c(F)c1)CC2	x	x	35µM*	u
COc1ccccc1NC(=O)Cn1c(-c2ccccc2)nc(C)c(CCO)c1=O	i	-12%	u	35µM*
Cn1ccnc1CN1CCOC[C@H]1c1ncc(-c2cccc(Cl)c2)[nH]1	i	-5%[70.6 µM]	u	u
COc1cc(F)ccc1-c1cc(-c2c(C)noc2C)c2cncn2c1	i	2%[70.6 µM]	u	63µM*
O=C1CCN(Cc2ccncc2)CCCC(C(=O)NCc2ccc(F)cc2)CCN1 (stereo unspecified)	i	2%	i	-2%
CCc1ccc(NC(=O)c2ccc3c(c2)N(C)C2CCCCCN2C3=O)cc1 (stereo unspecified)	u	-14%	i	u
CCCN(C)c1nccnc1OC1CCN(C(=O)C(C)C)C1 (stereo unspecified)	22µM*	-14%	u	-16%
O=C1c2cc(N3CCOCC3)nc(-c3ccc(F)cc3)c2CN1Cc1ccccc1	i	-22%[70.6 µM]	u	u
O=C(c1ccc2ncccc2c1)N1CC[C@@H]2CN(Cc3ccccc3)[C@@H]2C1	x	x	-13%	-2%
CC(=O)Nc1ccc(-c2nnc3n2CCN(C(=O)c2ccccc2Cl)C3)cc1	x	x	i	-4%
CO[C@@](C(=O)N1CCOC[C@H]1c1ncc(-c2ccccc2)[nH]1)(c1ccccc1)C(F)(F)F	i	-26%	45µM*	u
Fc1ccc(CN2Cc3[nH]cnc3C[C@H]2c2nc(-c3ccc(Cl)cc3)no2)cc1	i	-20%[70.6 µM]	50µM*	63µM*
COc1ccc(NC(=O)COc2ccc(-c3nnc4n3CCCC4)cc2)c(OC)c1	i	3%	u	-15%
O=[S+]1([O-])NC2(CCN(Cc3ccc(C(F)(F)F)cc3)C2)CNc2ccccc21 (stereo unspecified)	i	u	u	45µM*
O=C1c2c(nc(COc3ccc4c(c3)OCO4)n2Cc2ccccc2)NCCN1Cc1ccccc1	i	u	25µM*	45µM*
O=C(NCc1cccs1)C1CCCN1C(=O)c1cccc(-c2ccccn2)c1 (stereo unspecified)	x	x	-25%	-12%
O=C(CN1C(=O)NC(c2ccccc2Cl)C2=C1COC2=O)Nc1ccc(F)cc1F (stereo unspecified)	i	0%	-6%	u
